# Assay results taken from PubChem BioAssay (NCATS).
# Records with an inconclusive call do not appear. Entries that show only a call come without a potency. Calls of active or inactive are those of the source. Calls follow the shape of the dose curve; as a rule, active = well fitted inhibition curve with a large enough effect; inconclusive = small, poorly fitted or top-dose-only effect; inactive = flat fitted curve, though single readings scatter.
# Columns and labels:
# Assay in all cases: qHTS profiling for inhibitors of Plasmodium falciparum proliferation (AID 504749); also: nearly all actives have a fitted effect of over 60% in size
# Settings in all cases: P. falciparum in erythrocytes, SYBR Green DNA, 72 h; series mostly up to 28.7 µM
# CP192 = system: CP192
# Method in brief: (§1)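 Readout was DNA-dye fluorescence from lysed cultures, ex 485/em 535 nm. Parasitized red cells had grown 72 h with compound; data scaled between 0.29 uM artemisinin and DMSO wells and corrected using vehicle-only plates.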
# CP194 = system: CP194
# Method in brief: as §1
# CP201 = system: CP201
# Method in brief: as §1
# CP203 = system: CP203
# Method in brief: as §1
# CP211 = system: CP211
# Method in brief: as §1
# CP215 = system: CP215
# Method in brief: as §1
# CP217 = system: CP217
# Method in brief: as §1
# CP237 = system: CP237
# Method in brief: as §1
# CP185 = system: CP185
# Method in brief: as §1
# CP191 = system: CP191
# Method in brief: as §1
# Potency is read from the fitted curve at half-maximal effect.
smiles,measurement,setting,value
CC1=NS(=O)(=O)c2cc(Cl)ccc2N1,Potency,CP192,inactive
same,Potency,CP194,inactive
same,Potency,CP201,inactive
same,Potency,CP203,inactive
same,Potency,CP211,inactive
same,Potency,CP215,inactive
same,Potency,CP217,inactive
same,Potency,CP237,inactive
CCCN1C[C@H](CSC)C[C@@H]2c3cccc4[nH]cc(c34)C[C@H]21,Potency,CP185,inactive
same,Potency,CP192,inactive
same,Potency,CP201,inactive
same,Potency,CP215,inactive
CCOC(=O)C1=C(C)NC(C)=C(C(=O)OC)C1c1cccc([N+](=O)[O-])c1 (stereo not drawn),Potency,CP237,12.6 µM (active)
CC(C)(C)c1ccc(C(=O)CCCN2CCC(OC(c3ccccc3)c3ccccc3)CC2)cc1,Potency,CP217,7.94 µM (active)
same,Potency,CP237,11.2 µM (active)
O=C(CCCN1CCC(O)(c2cccc(C(F)(F)F)c2)CC1)c1ccc(F)cc1,Potency,CP191,7.94 µM (active)
same,Potency,CP201,inactive
same,Potency,CP215,10.7 µM (active)
same,Potency,CP237,7.94 µM (active)
CCc1cccc(N(C)C(N)=Nc2cccc3ccccc23)c1,Potency,CP192,inactive
same,Potency,CP203,4.78 µM (active)
Cc1nc2sccn2c(=O)c1CCN1CCC(=C(c2ccc(F)cc2)c2ccc(F)cc2)CC1,Potency,CP192,inactive
same,Potency,CP201,inactive
same,Potency,CP211,inactive
CN(C)CCCN1c2ccccc2Sc2ccccc21,Potency,CP191,inactive
same,Potency,CP192,inactive
CN(C(=O)CCCOc1ccc2[nH]c(=O)ccc2c1)C1CCCCC1,Potency,CP185,inactive
same,Potency,CP191,inactive
same,Potency,CP192,inactive
same,Potency,CP201,inactive
same,Potency,CP211,inactive
same,Potency,CP215,inactive
same,Potency,CP217,inactive
same,Potency,CP237,inactive
C[n+]1cc2c3c(ccc2c2ccc4cc5c(cc4c21)OCO5)OCO3,Potency,CP185,inactive
same,Potency,CP192,inactive
same,Potency,CP194,inactive
same,Potency,CP201,inactive
same,Potency,CP211,inactive
same,Potency,CP215,inactive
same,Potency,CP237,inactive
CN(C)CCN(Cc1cccs1)c1ccccn1,Potency,CP191,inactive
same,Potency,CP203,12 µM (active)
same,Potency,CP237,2 µM (active)
CNCCC(Oc1ccccc1OC)c1ccccc1 (stereo not drawn),Potency,CP191,inactive
same,Potency,CP192,inactive
same,Potency,CP211,inactive
same,Potency,CP215,inactive
same,Potency,CP237,inactive
Cc1scc2c1N(C(=O)CN1CCN(C)CC1)c1ccccc1NC2=O,Potency,CP185,inactive
same,Potency,CP192,inactive
same,Potency,CP194,inactive
same,Potency,CP201,inactive
same,Potency,CP203,inactive
same,Potency,CP211,inactive
same,Potency,CP215,inactive
same,Potency,CP217,inactive
same,Potency,CP237,inactive
C=CCc1ccccc1OCC(O)CNC(C)C (stereo not drawn),Potency,CP194,15.1 µM (active)
same,Potency,CP237,5.01 µM (active)
O=C1NCN(c2ccccc2)C12CCN(CCCC(c1ccc(F)cc1)c1ccc(F)cc1)CC2,Potency,CP185,10 µM (active)
same,Potency,CP191,5.62 µM (active)
same,Potency,CP217,8.91 µM (active)
same,Potency,CP237,6.31 µM (active)
CCN(CC)CCNC(=O)c1cc(S(C)(=O)=O)ccc1OC,Potency,CP185,inactive
same,Potency,CP191,inactive
same,Potency,CP217,inactive
same,Potency,CP237,inactive
